{"source": "the OligoGym collection", "data": [{"biological_target": "RTN4", "assay": "pooled miR-30 sensor sort-seq; sequence = guide strand", "conditions": "shRNA", "values": [{"sequence": "TTTCTGAGTATTCTAATTCTGA", "sensor-assay potency score (higher = more potent)": -0.686}, {"sequence": "TTCACTTTCACATGCTTCCTGT", "sensor-assay potency score (higher = more potent)": -0.0605}, {"sequence": "TTTTGTGTTATCTAAACTGAGC", "sensor-assay potency score (higher = more potent)": -0.981}, {"sequence": "TATTACTAACTAACTTCTCTTC", "sensor-assay potency score (higher = more potent)": -0.121}, {"sequence": "TAACTAACTTCTCTTCTTCATC", "sensor-assay potency score (higher = more potent)": -0.896}, {"sequence": "TAAAGATCTAACAACGATCTGT", "sensor-assay potency score (higher = more potent)": 0.175}, {"sequence": "TTCTAGGTCAGTATATTCCCTG", "sensor-assay potency score (higher = more potent)": -0.784}, {"sequence": "TATCTGTTGTGACATAATCTGT", "sensor-assay potency score (higher = more potent)": -0.595}, {"sequence": "TTTCTGAAGACACAACTTCATC", "sensor-assay potency score (higher = more potent)": -1.21}, {"sequence": "TTTCTGAAGTAGGATCTCCTAA", "sensor-assay potency score (higher = more potent)": -0.155}, {"sequence": "TAAATCTCTATCTATGAGTAGA", "sensor-assay potency score (higher = more potent)": -0.547}, {"sequence": "TTGTGACATAATCTGTCTCAGA", "sensor-assay potency score (higher = more potent)": -1.04}]}, {"biological_target": "RTTN", "assay": "pooled miR-30 sensor sort-seq; sequence = guide strand", "conditions": "shRNA", "values": [{"sequence": "TTTAATAACACCATCCTCCTTT", "sensor-assay potency score (higher = more potent)": 0.89}, {"sequence": "TACTCTTCTGAATTACTCCTTT", "sensor-assay potency score (higher = more potent)": 0.0347}, {"sequence": "TTAGTAAGTCTAGACAGCCATC", "sensor-assay potency score (higher = more potent)": -1.38}, {"sequence": "TATCATCTGTTTCTTCTCGTGC", "sensor-assay potency score (higher = more potent)": 0.159}, {"sequence": "TTCAAATCAAACATACACCGTC", "sensor-assay potency score (higher = more potent)": 0.646}, {"sequence": "TTAATAACCAGCTCTCTTCTGT", "sensor-assay potency score (higher = more potent)": 0.265}, {"sequence": "TTCAGGAGTAACTTCAACCAAA", "sensor-assay potency score (higher = more potent)": -0.732}, {"sequence": "TTGTATTTGCTCATCTCTGTTA", "sensor-assay potency score (higher = more potent)": -0.347}, {"sequence": "TTTCCTGTCAGTAACTTCCATG", "sensor-assay potency score (higher = more potent)": -0.534}]}]}
